HttQ103 aggreg = qHTS Multiplex Assay to Identify Dual Action Probes in a Cell Model of Huntington: Aggregate Formation (GFP) | PC12 HttQ103-GFP aggregates, Acumen cytometry, 40 h | Potency, µM (highest dose often 46.1 µM), for the others: at the highest dose activity change, negative = inhibition, most hits filed as inhibitors | 220,000 compounds, 1.1% hits; active = well fitted curve in the direction sought with a large enough effect; inconclusive = small, poorly fitted or top-dose-only effect, or another doubt; inactive = no such curve, though single readings can be large; an effect the other way counts as inactive or inconclusive; note: % is set by controls: 0 for no effect and ±100 for the full control effect; nearly all actives have a fitted effect of over 60% in size
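PC12 cells with ecdysone-inducible HTT exon1 Q103-GFP, induced by 100 nM tebufenozide, given compounds in a concentration series. GFP aggregates (1–25 um, 6 SD above background) counted in lysates by laser-scanning cytometry, 488 nm excitation.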
HPGD block = qHTS Assay for Inhibitors of HPGD (15-Hydroxyprostaglandin Dehydrogenase). 15-hydroxyprostaglandin dehydrogenase [NAD(+)] (Homo sapiens), P15428. purified HPGD, NADH fluorescence kinetic, PGE2 substrate. Potency, µM, without a hit: at the top dose activity change, negative = inhibition, usual class: inhibitors. 150,000 compounds, 4.3% hits. AID 894, 2007; note: % is set by controls: 0 for no effect and ±100 for the full control effect
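20 nM HPGD preincubated 15 min at room temperature with compound in 50 mM Tris-HCl pH 8, 0.01% Tween 20. Started with 1 mM NAD+ and 30 uM prostaglandin E2; NADH fluorescence (360/450 nm) read 5 times over 30-s intervals, last minus first.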
KDM4E inh = qHTS Assay for Inhibitors of Human Jumonji Domain Containing 2E (JMJD2E) | 230,000 compounds, 1.6% hits | JMJD2E catalytic domain, FDH-coupled NADH fluorescence (FDH is formaldehyde dehydrogenase) | AID 2147, 2009 | Potency, µM (titrated, usually from 57.1 µM), inactives show top-dose activity change, negative = inhibition, usual class: inhibitors | Lysine-specific demethylase 4E (Homo sapiens), B2RXH2;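 note: 0% = wells with enzyme and -100% = buffer wells without enzyme; nearly all actives have a fitted effect of over 50% in size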
HTT ATP protect = qHTS Multiplex Assay to Identify Dual Action Probes in a Cell Model of Huntington: Cytoprotection (ATP); PC12 HTT-Q103 induced, cytoprotection, ATP luminescence, 40 h; Potency, µM (doses to about 56.4 µM), without a hit: cytoprotection (ATP increase), usual class: activators; 230,000 compounds, 0.14% hits; active = well fitted curve in the direction sought with a large enough effect; inconclusive = small, poorly fitted or top-dose-only effect, or another doubt; inactive = no such curve, though single readings can be large; an effect the other way counts as inactive or inconclusive; note: % of control where 0% means no effect; nearly all actives have a fitted effect of over 45% in size
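Cells were plated at 1500 per well in phenol red-free DMEM with 5% equine and 5% calf serum. Tebufenozide (100 nM final) and compounds were added, then ATPlite reagent, and luminescence was read.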
Lamin A splicing = qHTS Assay for Modulators of Lamin A Splicing | HeLa LMNA splicing GFP/RFP minigene ratio, 48 h | Potency, µM (highest dose often 46.1 µM), inactives show at the top dose ratio change, negative = inhibition, most hits filed as inhibitors | 200,000 compounds, 0.01% hits | AID 1487, 2009; active = well fitted inhibition curve with a large enough effect in the signal ratio, with a control signal flat, not every such curve was filed as active; inconclusive = small, poorly fitted or top-dose-only effect, or effect the other way, or a change in a side signal; the % refers to the signal ratio; note: % is set by controls: 0 for no effect and ±100 for the full control effect
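S3 HeLa cells stably expressing lamin A-EGFP splicing minigene plus DsRed2, 600 cells/well, 48 h compound exposure at 37C. Laser-scanning cytometry; analysed as GFP (500-530 nm)/RFP (575-640 nm) total intensity ratio; 0.5% DMSO vehicle.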
ALDH1A1 block = qHTS Assay for Inhibitors of Aldehyde Dehydrogenase 1 (ALDH1A1); Aldehyde dehydrogenase 1A1 (Homo sapiens), P00352; Purified ALDH1A1, NADH fluorescence, propionaldehyde substrate; Potency, µM (doses to about 75.3 µM), for the others: at the highest dose activity, negative = inhibition, actives largely listed as inhibitors; 220,000 compounds, 7.3% hits;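 note: plate controls were no enzyme wells and a reference inhibitor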
Target sequence (P00352 whole entry, looked up): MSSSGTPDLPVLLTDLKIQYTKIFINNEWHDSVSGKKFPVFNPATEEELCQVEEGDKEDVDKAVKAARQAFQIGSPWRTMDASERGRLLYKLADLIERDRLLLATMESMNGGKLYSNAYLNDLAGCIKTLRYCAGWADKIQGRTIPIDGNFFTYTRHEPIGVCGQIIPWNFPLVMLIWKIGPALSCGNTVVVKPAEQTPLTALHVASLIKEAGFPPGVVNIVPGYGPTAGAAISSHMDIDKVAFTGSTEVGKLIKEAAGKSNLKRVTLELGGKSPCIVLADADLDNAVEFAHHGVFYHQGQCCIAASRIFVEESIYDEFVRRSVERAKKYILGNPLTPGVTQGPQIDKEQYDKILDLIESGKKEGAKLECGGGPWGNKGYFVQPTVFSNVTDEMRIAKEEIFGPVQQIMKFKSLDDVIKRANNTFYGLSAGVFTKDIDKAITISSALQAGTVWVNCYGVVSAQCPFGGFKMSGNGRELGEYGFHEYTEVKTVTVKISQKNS
* marks the source's active call; other numbers are inactive results; ? = inconclusive; / = not tested or not shown; ! = a repeat was not active; [ ] = remark or other dose. Hits are enriched below; roughly 9.2% of the tested compounds scored in any of these assays. Unless noted, calls come from the whole dose curve; as a rule, active = well fitted inhibition curve with a large enough effect (not every such curve was filed as active); inconclusive = small, poorly fitted or top-dose-only effect, or another doubt; inactive = no such curve, though single readings can be large or run the other way. Potency is the fitted concentration of half-maximal effect.

SMILES	HttQ103 aggreg	HPGD block	KDM4E inh	HTT ATP protect	Lamin A splicing	ALDH1A1 block
COC(=O)c1cc(OC)c(OC)cc1NC(=O)CSc1ccccc1	-1%	-29%	?	-1%	0%	-10%
O=C(CCN1CCC(c2ccccc2)C1)c1ccccc1 (stereo unspecified)	6%	-22%	-5%	-19%	?	1.4µM*
COCCNC(=O)COc1ccc(OCCNC[C@H](O)COc2ccccc2)cc1	/	/	/	-20%	/	2%
Cn1c(SCC(=O)c2ccccc2)nnc1-c1cnccn1	16%	-21%	-9%	-11%	-8%	20µM*
CC(/C=C/c1ccccc1)=N/NC(=O)c1cccc(Br)c1	/	/	-4%	/	-6%[46 µM]	-1%
Cc1c(C(=O)c2ccccc2)c2ccccn2c1CCc1ccccn1	10%	/	?	-40%	?	11µM*
O=C(Nc1nccs1)c1ccc(NC(=O)C2CC=CCC2C(=O)O)cc1 (stereo unspecified)	12%[9.22 µM]	/	2%	4%[10 µM]	/	4µM*
CCCn1c(NC(=O)c2ccco2)nc2ccccc21	?	-11%	?	-4%	3%	-2%
Cc1csc(NC(=O)c2cc3c(s2)CCCCC3)n1	?	25µM*	44%	-126%	?	?
CCOc1ccc(-c2ccc(SCC(=O)N3CCN(c4ccccc4)CC3)nn2)cc1	13%	-4%	-2%	-8%[10 µM]	-2%	18µM*
O=S(=O)(CCOc1ccccc1)N1CCOCC1	-3%	6%	1%	/	-1%	20µM*
O=C(CCNc1cccc(Cl)c1)c1ccco1	6%	-7%	2%	-5%	-4%	7.1µM*
CSc1nc2nc3c(cc2c(=O)n1-c1ccc(C)cc1)COC(C)(C)C3	9%[9.22 µM]	/	?	6%[10 µM]	/	/
CC(=O)c1cc2c(cc1O)OC(C)(C)C=C2	/	25µM*	-3%	-33%	/	?
CCN(CC)c1ccc(/C=C/C(=O)c2cccnc2)cc1	-10%	/	2%	-17%	-16%[9.22 µM]	-2%
CSc1nc2ccccc2s1	-2%	-9%	0%	/	7%	1%
CCOc1ccc(C2C(C#N)=C(N)Oc3cc(C)oc(=O)c32)cc1 (stereo unspecified)	/	/	-4%	/	0%[46 µM]	8.9µM*
CC(NC(=O)c1ccc(CS(=O)(=O)c2ccc(Cl)cc2)o1)c1ccc2c(c1)OCCO2 (stereo unspecified)	-4%[9.22 µM]	-9%	2%	1%	?	?
Cc1ccc(N/N=C/c2ccc3c(c2)OCCO3)cc1Cl	4%	?	0%	3%[10 µM]	-9%	13µM*
O=C(Nc1nc2c(s1)CCCC2)c1cccnc1	-5%	-10%	14%	19%	21%	11µM*
COC(=O)c1ccc(C(NC(=O)OCc2ccccc2)/C(=C/[C@@H](C)C(=O)NCc2nc3ccccc3s2)c2cccnc2)cc1 (stereo partly specified)	/	-9%	-12%	1%	/	-7%
COc1cc(CN(C(=O)COc2ccc(C)c(C)c2)c2ccccn2)cc(OC)c1OC	/	/	/	/	-5%[46 µM]	/
CCN(CC)c1ccc(C=Nc2ccc(C)cc2)c(O)c1	-13%	-25%	-5%	24%[1.9 µM]	?	?
O=C(Nc1ccc(OC(F)(F)F)cc1)c1ccc(S(=O)(=O)N2CCOCC2)o1	-24%[9.22 µM]	/	2%	-15%[10 µM]	?	9%

Assay outcomes from PubChem BioAssay.
